In all, about 330,000 compounds went through this assay and about 300 (0.091%) were called active. Another 4% or so got no clear call; they are omitted. Calls follow the shape of the dose curve; as a rule, active = well fitted inhibition curve with a large enough effect; inconclusive = small, poorly fitted or top-dose-only effect, or effect the other way, or another doubt; inactive = no such curve, though single readings can be large or run the other way. Only a selection was taken, and actives are over-represented in it overall.
target: Lysosomal acid glucosylceramidase (Homo sapiens) (UniProt P04062); experiment: qHTS Assay for Inhibitors and Activators of N370S glucocerebrosidase as a Potential Chaperone Treatment of Gaucher Disease; details: N370S GC spleen homogenate, 4MU-glucoside fluorescence; series mostly up to 59.4 µM; activity change, negative = inhibition: at the top concentration;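 as to activity change, negative = inhibition: 0% = full enzyme activity and -100% = no enzyme basal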
Potency is read from the fitted curve at half-maximal effect.

Activity change, negative = inhibition, inactive:
OC[C@H]1O[C@@H](n2cnc3c(NC4CCCC4)ncnc32)[C@H](O)[C@H]1O 1.48%
COc1ccc(C2/C=C\CN(Cc3ccco3)C(C)C(=O)N2Cc2ccc(F)cc2)cc1 (centres undefined) -4.54%
Cc1cc(C)n2nc(C(=O)Nc3cccc(S(=O)(=O)N4CCOCC4)c3)nc2n1 2.72%
CC/C=C/C/C=C/C/C=C/CCCCCCCC(=O)OCC -5.39%
CCCCn1c(N)c(N(CCC(C)C)C(=O)COC(=O)c2ccc(CC)cc2)c(=O)[nH]c1=O -8.39%
O=C(Nc1cccc(C(=O)NC2CC2)c1)c1ccc(F)c(S(=O)(=O)N2CCOCC2)c1 -12%
COc1ccc(C2CC(O)(c3ccccc3)Oc3cc(C)cc(C)c32)cc1 (centres undefined) 3.66%
Cc1ccc(NC(=O)Cn2c(C)csc2=O)cc1 0.884%
CCC(=O)c1ccc(OCC(=O)N(CC)CC2COc3ccccc3O2)cc1 (centres undefined) -0.293%
Cc1occc1-c1nnc(SCC(=O)NC2(C#N)CCCC2)n1C -17.2%
Nc1nc2c(ncn2[C@@H]2O[C@H](COP(=O)(O)OP(=O)(O)OP(=O)(O)O)[C@@H](O)C2O)c(=O)[nH]1 (some centres undefined) 9.3%
O=S(=O)(NC1CCN(S(=O)(=O)c2ccc3c(c2)OCCO3)CC1)c1c(F)cccc1F -3.77%
COc1cc2c(cc1OC)CN(C(C)C(=O)Nc1cccc(S(=O)(=O)N3CCOCC3)c1)CC2 (centres undefined) -1.61%
CCCCCCN(C(=O)CCCCCN1C(=O)NC(c2ccc(C(F)(F)F)cc2)C(C(=O)OCc2ccccc2)=C1C)C(C(=O)NCCCC)c1ccc(OCC(=O)OC)c(C(=O)OC)c1 (centres undefined) 5.32%
COc1ccc(CC(N)C(=O)NC2C(O)[C@H](n3cnc4c(N(C)C)ncnc43)O[C@@H]2CO)cc1 (some centres undefined) 1.71%
C=C1CCN(C(CC(C)C)C(=O)NCc2cc(OC)c(OC)c(OC)c2)S(=O)(=O)c2ccccc21 (centres undefined) -17%
CCNc1ncc2ncc(=O)n(Cc3cccc(OC)c3)c2n1 26.5%
Cc1nc2cc(-c3ccc(F)cc3)nn2c(N2CCOCC2)c1C 3.61%
COC(=O)[C@@]1(C)C=C[C@@H](Cc2ccccc2)N1C(C)=O -6.27%
O=C(CN1CCCCC1)NC(=O)Nc1ccccc1F -13.3%
CC1Cc2ccccc2N1S(=O)(=O)c1cccc(C(=O)NCC(c2ccco2)N2CCCC2)c1 (centres undefined) -17.1%
CCCCC/C=C\C/C=C\C/C=C\CCCCC(=O)NCC(=O)O -1.79%
C1CCC2OC2C1 (centres undefined) 4.47%
CCOC(=O)C1=C(C)NC2=C(C(=O)CC(C)(C)C2)C1c1ccsc1 (centres undefined) 0.443%
COc1ccc(C2/C=C\CN(C(=O)c3ccc(C)cc3)C(Cc3ccccc3)C(=O)N2Cc2ccc(F)cc2)cc1 (centres undefined) -6.74%
Cc1ccc(NC(=O)CCC(=O)N2CCC(c3ccccc3)=N2)cc1S(=O)(=O)N1CCCCC1 2.1%
C=C(C)C(=O)c1ccc(F)cc1 5.76%
COc1ccc(-c2nc(-c3ccccc3)oc2Nc2ccc3ccccc3c2)cc1 0.754%
CC(C)c1cnc(NC(=O)Cc2ccccc2)s1 21.3%
O=C(CN1CCN(C2CCS(=O)(=O)C2)CC1)N1N=C(c2ccc(Cl)cc2)CC1c1ccco1 (centres undefined) -0.578%
COC(=O)NC(c1ccccc1)[C@]1(C(C)=O)CCCC1=O (some centres undefined) 0.29% [at 12.8 µM]
Cc1cc(C)cc(NC(=O)C(c2ccccc2)N2CCN(CC(=O)N3CCCC3)CC2)c1 (centres undefined) -10.5%
O=C(NCCc1ccc(F)cc1)c1ccc(S(=O)(=O)N2CCCCC2)cc1 1.39%
Cc1cc(C)c(C#N)c(SCC(=O)N(CC(C)C)C2CCS(=O)(=O)C2)n1 (centres undefined) -3.33%
CN(CC(=O)NC(=O)Nc1ccccc1F)Cc1ccccc1 -12.4%
COC(=O)c1sc(NC(=O)COC(=O)C2CCC2)c(C(=O)OC)c1C -10.4%
Cc1nnc(NC(=O)c2ccc3nccnc3c2)s1 -1.49%
O=C(CCNC(=O)c1ccc([N+](=O)[O-])cc1)NC1CCCCC1 -0.406%
CCCN1CCC(=O)N(C(CSc2ccc(C)cc2)Cc2ccccc2)CC1 (centres undefined) -17.3%
CC(C)(Oc1ccc(Cl)cc1)C(=O)OCC(=O)NCCc1ccc(S(N)(=O)=O)cc1 -2.49%
NCCC(=O)c1ccccc1N 2.36%
O=C(COc1ccccc1O)NC1CCCC1 -4.6%
CC(OC(=O)Cc1ccc(F)cc1)C(=O)N1CCc2ccccc21 (centres undefined) 0.251%
CCOC(=O)Cn1c(=O)sc2cccc(Cl)c21 9.84%
C=CCN1C(=O)c2ccc(C(=O)N3CCC(C(=O)OCC)CC3)cc2C1=O -1.64%
CC(Nc1oc(-c2ccccc2)nc1-c1ccccc1)c1ccccc1 (centres undefined)
Cn1c(N)c(C(=O)COC(=O)c2cc(C(F)(F)F)nc3c(C(F)(F)F)cccc23)c(=O)n(C)c1=O -1.81%
CCN(C(=O)COC(=O)CCOc1cccc(C)c1)c1c(N)n(Cc2ccccc2)c(=O)[nH]c1=O -8.31%
O=C(CCNS(=O)(=O)c1ccccc1)NCCCc1ccccc1 -3.56%
CC(C)[C@@H](CC(=O)N[C@@H]1CCNC[C@H]1C(=O)N[C@H](CC(=O)N[C@@H](CCC(=O)O)CC(=O)O)Cc1ccccc1)NC(=O)C[C@H](CO)NC(=O)[C@@H]1CNCC[C@H]1N 2.57%
Oc1ccc(-c2c(-c3ccccc3)nn3c(C(F)(F)F)cc(C(F)(F)F)nc23)cc1 -2.59%
CN1CCN(c2ccc(NC(=O)c3cc(Cl)c4c(c3)OCCO4)cc2)CC1 -1.3%
COC(=O)C1(Cc2ccccc2)C=C2C(=C(C)C(=O)C2C)CN1 (centres undefined) -2.63%
COC(=O)[C@H]1C[C@@H]1[C@H](NC(=O)Oc1ccc(F)cc1)c1ccccc1 2.79%
C=C1/C(=C\C=C2\CCCC3(C)C2CCC3C(C)/C=C/C(O)C2CC2)CC(O)CC1O (centres undefined) -4.51%
CNC(=O)[C@]1(C(F)(F)F)C[C@H](CCc2ccccc2)CCCO1 1.95%
CC(C)C(NC(=O)c1c(F)cccc1F)C(=O)NCc1ccncc1 (centres undefined) -1.03%
Cc1cc(C(C)(C)C)n2nc(C)c(-c3ccccc3)c2n1 -12.5%
Cc1csc(NC(=O)C2CCN(S(=O)(=O)c3ccccc3)CC2)n1 -2.1%
CCOC(OCC)OCC -6.68%
CCCCNc1nc(C)nc2c1nc(-c1ccccc1)n2CCCCN(CC)CC -8.02%
O=C(c1cnccn1)N1CCC2(CCN(Cc3cc(C(F)(F)F)cc(C(F)(F)F)c3)CC2)CC1 -12.7%
COc1ccccc1-c1nc(NCCNC(C)=O)c2ccccc2n1 -7.54%
COc1ccc(-c2nc3c(c4c2C[C@H](c2ccccc2)OC4)CN(C(=O)C2CC2)CC3)c(C)c1 -14.3% [at 12.8 µM]
COc1ccc(-c2nc3c(c4c2C[C@H](c2ccccc2)OC4)CN(S(=O)(=O)c2c(C)noc2C)CC3)c(C)c1 -9.78% [at 12.8 µM]
CC(O)[C@@H](N)C(=O)O (some centres undefined) 0.968%
O=C(CN1CCCCC1)Nc1ccccc1C(=O)NC1CC1 -15.8%
CCN(CC)/[N+]([O-])=N/Oc1cc(O/[N+]([O-])=N/N2CCCC2CO)c([N+](=O)[O-])cc1[N+](=O)[O-] (centres undefined) -2.99%
Cc1cccc(CNc2ccnc(-c3cccnc3)n2)c1 4%
C=CCOC(=O)C(=C)C -1.86%
CCCCC/C=C\C[C@H](O)/C=C/C=C/C=C/[C@@H](O)CCCC(=O)O -0.244%
C=CCC(C)(O)c1ccco1 (centres undefined) -11%
COC(=O)C(CC(C)C)NS(=O)(=O)c1cc(Br)ccc1Br (centres undefined) -1.26%
Cc1cc(N(C)C)nc(Cl)n1 0.258%
c1ccc(Oc2ccccc2)cc1 22.7%
CCN(CC)S(=O)(=O)c1ccc(CNC(=O)CN2C(=O)NC3(CCc4ccccc43)C2=O)cc1 (centres undefined) 1.57%
COc1cccc([C@@H]2Oc3ccc(Br)cc3C(=O)[C@H]2OC(=O)NCc2ccc3c(c2)OCO3)c1 7.03%
CN(CC(=O)NCCc1ccc(F)cc1)CC(=O)Nc1ccc(F)c(F)c1F -17.8%
COc1ccc(C2C(C#N)=C(/N=C/N3CCOCC3)OC3=C2C(=O)CC(C)(C)C3)cc1OC (centres undefined) 12.4%
CC(=O)Nc1ccc(S(=O)(=O)N2CCN(S(=O)(=O)c3cccs3)CC2)cc1 -3.11%
C=CCOC(=O)C(C(C)=O)C(NC(=O)OC)c1ccccc1 (centres undefined) -15.4% [at 12.8 µM]
C[C@]12CC[C@@H]3C(=CCc4cc(O)ccc43)[C@@H]1CCC2=O 5.36% [at 21.6 µM]
CCCn1c(-c2ccc(F)cc2)nc2c(NCC3CCCN3CC)nc(C)nc21 (centres undefined) 3.01%
COC(=O)CCc1ccccc1S(=O)(=O)N(CCC(=O)OC)Cc1ccccc1 4.9%
C=CCC1CCC(=O)N2CCCC12 (centres undefined) -6.15% [at 136 µM]
CC(C)=CCC[C@]1(C)[C@@H](CC=C(C)C)C[C@@]2(CC=C(C)C)C(=O)[C@]1(C(=O)C(C)C)C(=O)C(CC=C(C)C)=C2O -4.71%
O=C1C2C(c3ccccc3)CC=CC2C(c2ccoc2)N1Cc1ccccc1 (centres undefined) 1.22%
CCCCC(CC)CN (centres undefined)
Cn1nc(C(=O)OCC(=O)N(Cc2ccccc2)C(C)(C)C)c2ccccc2c1=O -0.388%
CC1(C)OC(C(O)(c2ccccc2)c2ccccc2)C(C(O)(c2ccccc2)c2ccccc2)O1 (centres undefined) -1.37% [at 12.8 µM]
O=C(CN1CCCSc2ccccc21)N1CCN(S(=O)(=O)c2ccccc2)CC1 2.06%

Potency, active:
COc1ccc(N(CC(=O)NC2CCCCC2)S(=O)(=O)c2c(C)[nH]c(=O)[nH]c2=O)cc1 3.98 µM
CCOc1ccc(N(CC(=O)Nc2ccccc2F)S(=O)(=O)c2c(C)[nH]c(=O)[nH]c2=O)cc1 3.16 µM
COc1cc(C2C(C#N)=C(C)NC3=C2C(=O)CC(C)(C)C3)ccc1O (centres undefined) 10 µM

Source: PubChem BioAssay AID2101 (National Center for Advancing Translational Sciences (NCATS), 2009)
